Source: PubChem BioAssay AID1835 (Johns Hopkins Ion Channel Center, 2009)
Screen size: about 2,400 compounds; about 750 (31%) were called active. The list shows a part of the results. A number with no mark means an inactive call.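 How the source made its calls: active means median signal gain over dofetilide-blocked control wells reaching their mean plus 3 SD, so readout 1 at least 0; inactive means the rest.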

biological target: Voltage-gated inwardly rectifying potassium channel KCNH2 (Homo sapiens) (UniProt Q12809); assay: modulators restoring hERG flux under dofetilide – cell-based, thallium flux, duplicate retest, dofetilide IC70, confirmation (AID 1835); settings: hERG cell line, FluxOR thallium flux, dofetilide-blocked; at 10 µM; hits give high values
Sequence (Q12809 whole entry, looked up): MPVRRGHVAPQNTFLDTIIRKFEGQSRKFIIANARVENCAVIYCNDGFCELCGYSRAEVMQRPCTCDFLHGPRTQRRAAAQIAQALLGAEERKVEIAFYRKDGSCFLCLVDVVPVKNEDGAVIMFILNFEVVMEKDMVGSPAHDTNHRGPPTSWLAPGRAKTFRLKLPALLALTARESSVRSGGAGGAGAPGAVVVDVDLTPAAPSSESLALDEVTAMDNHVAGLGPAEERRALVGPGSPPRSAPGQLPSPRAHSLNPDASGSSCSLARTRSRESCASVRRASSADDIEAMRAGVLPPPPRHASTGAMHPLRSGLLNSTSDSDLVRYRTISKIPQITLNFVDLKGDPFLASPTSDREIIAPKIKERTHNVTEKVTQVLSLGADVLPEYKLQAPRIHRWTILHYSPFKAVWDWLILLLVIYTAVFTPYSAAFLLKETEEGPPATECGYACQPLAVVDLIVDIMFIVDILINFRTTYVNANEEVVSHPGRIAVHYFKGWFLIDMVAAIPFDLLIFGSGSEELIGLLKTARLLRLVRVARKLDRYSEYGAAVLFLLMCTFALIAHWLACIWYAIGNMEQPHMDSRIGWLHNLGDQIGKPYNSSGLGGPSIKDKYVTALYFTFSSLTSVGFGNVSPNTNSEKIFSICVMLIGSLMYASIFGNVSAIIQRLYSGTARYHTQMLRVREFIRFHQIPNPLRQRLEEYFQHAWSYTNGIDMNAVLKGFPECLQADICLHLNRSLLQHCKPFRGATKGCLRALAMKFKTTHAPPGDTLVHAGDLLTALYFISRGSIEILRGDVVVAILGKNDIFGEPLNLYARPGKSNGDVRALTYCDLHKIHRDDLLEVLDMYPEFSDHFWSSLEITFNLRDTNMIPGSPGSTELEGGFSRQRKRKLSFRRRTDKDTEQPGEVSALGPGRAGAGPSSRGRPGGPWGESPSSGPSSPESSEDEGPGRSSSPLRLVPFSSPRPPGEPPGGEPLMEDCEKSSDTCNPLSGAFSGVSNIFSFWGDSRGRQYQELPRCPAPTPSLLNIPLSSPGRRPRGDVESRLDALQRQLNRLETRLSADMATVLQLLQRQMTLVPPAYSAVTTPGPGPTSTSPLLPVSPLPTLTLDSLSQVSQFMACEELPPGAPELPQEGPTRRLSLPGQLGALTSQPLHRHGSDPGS

First: O=c1[nH]c2ccc(S(=O)(=O)NCc3ccccc3)cc2[nH]1
Second: O=C(COC(=O)c1cc(S(=O)(=O)NCc2ccccc2)ccc1O)NCc1ccccc1
The activity increase over dofetilide control, less the hit threshold of the first is higher: -5% for the first, -7% for the second.

Going from CC(=O)N(C1=C(N)C(=O)c2ccccc2C1=O)C(C)C to CC(C)c1ccc(OCC(=O)NN2C(=O)c3ccccc3C2=O)c(Br)c1, the activity increase over dofetilide control, less the hit threshold falls from -12% to -17%.

First: Clc1ccc(Cc2ccccc2)nn1
Second: O=C(COc1ccc(Br)cc1Cl)NC(=S)N1CCc2ccccc21
The activity increase over dofetilide control, less the hit threshold of the first is lower: -10% for the first, -4% for the second.

Going from CC(=O)C1=C(O)C(=O)N(c2cccnc2)C1c1ccc(Cl)cc1 (stereo not given) to Cc1cc(N2C(=O)C(O)=C(C(=O)c3cccs3)C2c2ccccc2)no1 (stereo not given), the activity increase over dofetilide control, less the hit threshold rises from -30% to -11%.

Compared with O=C(COc1coc(CN2CCc3ccccc3C2)cc1=O)Nc1cccc(Cl)c1, CSc1nc2ccc(S(=O)(=O)N3CCc4ccccc43)cc2s1 is higher in activity increase over dofetilide control, less the hit threshold: -17% for the first, 0% for the second.

Going from CCOc1ccc2[nH]c(=O)c(CN(Cc3ccc(C)cc3)C(=O)N3CCCC3)cc2c1 to COc1ccc(CNC(=O)C(=O)c2cn(CC(=O)N3CCCC3)c3ccccc23)cc1, the activity increase over dofetilide control, less the hit threshold falls from -8% to -21%.

Compared with Cc1cc(C)cc(NC(=O)N2CCCC2C(=O)Nc2ccc(-n3cnnn3)c(C)c2)c1 (stereo not given), O=C(NNC(=O)c1ccc(Cl)cc1Cl)c1cnccn1 is higher in activity increase over dofetilide control, less the hit threshold: -28% for the first, -16% for the second.

Compared with Cc1cc(SC#N)cc(C)c1NC(=O)CCl, CC(C)CC(=O)Nc1nc(=S)ss1 is lower in activity increase over dofetilide control, less the hit threshold: -1% for the first, -11% for the second.

Going from C=CCNC(=O)CC(=O)N/N=C/c1cccs1 to C=CCNc1sc(C(=O)C(C)(C)C)c(N)c1C#N, the activity increase over dofetilide control, less the hit threshold falls from 0% to -14%.

Compared with O=C(NC1CCN(c2ncccn2)CC1)c1c(F)cccc1F, Cc1ccccc1C(=O)c1cn[nH]c1-c1ccccc1O is lower in activity increase over dofetilide control, less the hit threshold: -2% for the first, -29% for the second.

Going from COc1cc(/C=C2/C(=O)NN(c3ccc(Cl)c(Cl)c3)C2=O)cc([N+](=O)[O-])c1O to O=[N+]([O-])C1=CC=C2C(=NC3(CCCCC3)N2O)C1=NC1CCCCC1, the activity increase over dofetilide control, less the hit threshold falls from -1% to -15%.

Nc1ccc2c(c1)C(=O)C(=O)c1ccccc1-2 was tested, and the activity increase over dofetilide control, less the hit threshold was 10% (active).
In the case of CC(Oc1ccc(Cl)cc1Cl)C(=O)NC(=S)N1CCc2ccccc21 (stereo not given), the activity increase over dofetilide control, less the hit threshold was 36% (active).
In the case of O=C(COc1ccc(Cl)cc1Cl)NC(=S)N1CCCc2ccccc21, the activity increase over dofetilide control, less the hit threshold was 21% (active).
For O=C(COc1ccc(Br)cc1Br)NC(=S)N1CCCc2ccccc21, the activity increase over dofetilide control, less the hit threshold was 6% (active).
In the case of CC(CCc1ccccc1)NC(=S)NC(=O)c1ccco1 (stereo not given), the activity increase over dofetilide control, less the hit threshold was 28% (active).
For O=C(NC(=S)N(CCc1ccccc1)CCc1ccccc1)c1ccco1, the activity increase over dofetilide control, less the hit threshold was 53% (active).
In the case of O=C(Nc1nc(=S)ss1)c1ccc(Cl)cc1Cl, the activity increase over dofetilide control, less the hit threshold was 70% (active).
With Cc1ccccc1C(=O)Nc1nc(=S)ss1 the activity increase over dofetilide control, less the hit threshold was 39% (active).
